Results as given in PubChem BioAssay (EPA / NIEHS).
Activity calls are given as the source filed them. The calls were made as follows: active = hit-call score of the fitted dose curve at least 0.9, where 1 is the maximum; inactive = score below 0.9.

read-out: Hypoxia-inducible factor 1-alpha (Homo sapiens) (UniProt Q16665); test: LTEA_HepaRG_HIF1A: Life Technologies and Expression Analysis (LTEA) Assay for Hypoxia-inducible factor 1 (HIF1A) Trancription factor using HepaRG (AID 2283503); conditions: mRNA level, 48 h; actives raise or lower the signal;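 also: HIF1A transcript by TaqMan qRT-PCR normalized to ACTB GAPDH and POLR2A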
Experimental: LTEA_HepaRG is a cell based, multiplexed-readout assay that uses HepaRG, a human liver cell line, with measurements taken at 48 hours after chemical dosing on a 96-well plate.LTEA_HepaRG_HIF1A is one of 102 assay component(s) measured in the LTEA HepaRG cell culture assay. It is a marker of Cell proliferation, survival, death.Data from the assay component LTEA_HepaRG_HIF1A was analyzed into 1 endpoint. This assay endpoint, LTEA_HepaRG_HIF1A, was analyzed with bidirectional fitting relative to DMSO as the negative control and baseline of activity. Using a type of inducible reporter, measures of mRNA induction for gain or loss-of-signal activity can be used to understand regulation of transcription factor activity. To generalize the intended target to other relatable targets, this assay endpoint is annotated to the dna binding intended target family, where the subfamily is basic helix-loop-helix protein.
A total of 1060 chemcials from the ToxCast library were tested in eight-point concentration-response experiments. Cell culture and cytotoxicity assays were conducted at Thermo Fisher Scientific's Custom Services facility (Madison, WI). A single lot of human HepaRG cells (Thermo Fisher Scientific, Frederick, MD) was used for the cell culture experiments. 96-well format collagen type I coated plates of human HepaRG cells were prepared using established methods. Briefly, cryopreserved HepaRG cells were thawed, plated at a density of approximately 100,000 cells/well in HepaRG Thaw, Plate, and General Purpose media (HPRG770, Thermo Fisher Scientific), and incubated for 48 hours. 0.5% DMSO was selected as vehicle control to balance the requisite need of DMSO in HepaRG cultures to maintain differentiation (for example, baseline metabolism, proportions of hepatocytes vs. cholangiocytes), while enabling further hepatic receptor pathway activation (for example, PXR and CAR) in response to chemical exposure. 48 hours after plating, the culture medium was replaced with HepaRG Serum-Free Incudtion Media. Cells were exposed to each test chemical in duplicate and maintained in CO2 incubators for another 48 hours. Chemical plates were thawed to room temperature and 200x concentrations of treatment groups were prepared. 8-point conentration-reponse curves were made with the highest exposure at 100 uM, followed by half-log dilutions, all in 0.5% DMSO. Each test plate contained variouse controls, induction positive controls (1mM phenobarbital), cytotoxicity positive controls ([…] aflatoxin B1), vehicle controls (0.5% DMSO), and total lysis controls (0.5% DMSO). Cell morphology images were taken using an Essen IncuCyte FLR automated microscope, with six 96-well plates imaged in about 24 minutes. Images were captured and exported and JPEG files. Spent culture media was transfered to black-well plates for the LDH assay, and remaining media was sorted at -80 C for later use. Cells were treated with RLT buffer and frozen until shipped for gene expression analysis. Total RNA was isolated from the cell suspension in 75 uL of Buffer RLT (Qiagen, Germantown, MD 20874) by Quintiles/Expression Analysis (Durham, NC) using a custom isolation procedure. Total RNA from each plate well was transferred to a preamplification plate. Fluidigm's 96.96 Dynamic ArrayTM (Fluidigm, Amsterdam, the Netherlands) technology was used for gene expression analyses by quantitative reverse transcription polymerase chain reaction (qRT-PCR, performed by Quintiles/Expression Analysis, Durham, NC)89. Standard TaqManTM Assays (Applied Biosystems/ThermoFisher Scientific, Foster City, CA) were used to assess the expression of 93 genes selected based on their selectivity and sensitivity to important hepatic receptors known to be modulated by environmental chemicals; importance in human hepatocyte functionality; and hepatotoxicity. […]

Hypoxia-inducible factor 1-alpha (Homo sapiens), sequence (Q16665 whole entry, looked up): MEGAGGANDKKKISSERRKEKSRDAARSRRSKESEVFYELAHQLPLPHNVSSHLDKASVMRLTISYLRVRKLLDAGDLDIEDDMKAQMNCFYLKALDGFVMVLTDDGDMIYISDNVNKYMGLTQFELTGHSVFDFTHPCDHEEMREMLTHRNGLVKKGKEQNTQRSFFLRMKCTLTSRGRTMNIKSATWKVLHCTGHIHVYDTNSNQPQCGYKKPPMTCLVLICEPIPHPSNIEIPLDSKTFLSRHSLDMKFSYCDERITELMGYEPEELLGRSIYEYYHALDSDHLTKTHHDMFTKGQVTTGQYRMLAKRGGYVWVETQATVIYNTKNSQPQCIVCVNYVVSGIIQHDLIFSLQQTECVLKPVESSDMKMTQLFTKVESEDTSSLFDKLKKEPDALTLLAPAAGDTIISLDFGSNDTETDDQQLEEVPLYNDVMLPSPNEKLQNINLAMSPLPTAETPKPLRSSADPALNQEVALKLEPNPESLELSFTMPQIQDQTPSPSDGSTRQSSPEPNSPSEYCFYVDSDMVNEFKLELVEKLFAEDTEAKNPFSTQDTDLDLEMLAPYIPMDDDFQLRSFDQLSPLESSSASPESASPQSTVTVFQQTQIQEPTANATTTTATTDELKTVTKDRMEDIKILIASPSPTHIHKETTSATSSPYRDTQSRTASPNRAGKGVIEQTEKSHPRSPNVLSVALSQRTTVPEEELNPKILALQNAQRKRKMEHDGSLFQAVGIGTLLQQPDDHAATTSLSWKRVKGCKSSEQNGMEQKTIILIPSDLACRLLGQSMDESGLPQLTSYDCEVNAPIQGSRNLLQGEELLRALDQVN

| SMILES | outcome | AC50 |
| --- | --- | --- |
| c1cc2c3c(cccc3c1)CC2 | inactive | – |
| CCOc1ccc(C(C)(C)COCc2cccc(Oc3ccccc3)c2)cc1 | inactive | – |
| CCOS(=O)(=O)OCC | inactive | – |
| ClC(Cl)(Cl)c1ccccc1 | inactive | – |
| COCCOCCO | inactive | – |
| CC(C)(C)c1ccc(O)cc1 | inactive | – |
| c1ccc2c(c1)Nc1ccccc1S2 | inactive | – |
| ClC(Cl)c1ccccc1 | inactive | – |
| Nc1ccc2ccccc2c1 | inactive | – |
| CCCCN(CCCC)SN(C)C(=O)Oc1cccc2c1OC(C)(C)C2 | inactive | – |
| CCCCN(CCCC)N=O | inactive | – |
| CSC(C)(C)C=NO | inactive | – |
| ClC1=C(Cl)C2(Cl)C3C(Cl)C(Cl)CC3C1(Cl)C2(Cl)Cl (stereo not given) | – | 4.98 µM (active) |
| CCC1(c2ccccc2)C(=O)N=C(O)NC1=O (stereo not given) | inactive | – |
| CC(C)(C)OOC(C)(C)C | inactive | – |
| CCCCCCCc1ccc(O)cc1 | inactive | – |
| CCOC(=O)c1ccccc1C(=O)OCC | inactive | – |
| CCNc1nc(Cl)nc(NC(C)(C)C)n1 | inactive | – |
| O=C(O)C(Cl)Cl | inactive | – |
| OCC1CO1 (stereo not given) | inactive | – |

| SMILES | outcome | AC50 |
| --- | --- | --- |
| CCC(C)(C)c1ccc(O)cc1 | inactive | – |
| [N-]=[N+]=[N-] | inactive | – |
| CN(C)C(=O)Cl | inactive | – |
| CCOP(=S)(OCC)SCSCC | inactive | – |
| Cc1cccc(N)c1 | inactive | – |
| CCCCc1ccccc1 | inactive | – |
| CC(Cl)(Cl)C(=O)O | inactive | – |
| c1nc[nH]n1 | inactive | – |
| c1ccc(OP(Oc2ccccc2)Oc2ccccc2)cc1 | inactive | – |
| Nc1ccc(Cl)cc1 | inactive | – |
| O=[N+]([O-])c1ccc(Cl)c(Cl)c1 | inactive | – |
| Nc1cc2c3c(c1)C(c1ccccc1)=N[C@@H](NC(=O)c1cccnc1)C(=O)N3CC2 | inactive | – |
| CCN(CC)c1ccccc1 | inactive | – |
| Cc1ccc(O)cc1C | inactive | – |
| CC(Cc1ccc(OCC(=O)O)cc1)NCC(O)c1csc(C(F)(F)F)n1 (stereo not given) | inactive | – |
| Cc1ccc([N+](=O)[O-])cc1C | inactive | – |
| CCOP(=S)(Oc1ccc([N+](=O)[O-])cc1)c1ccccc1 (stereo not given) | inactive | – |
| Cc1ccc(N)cc1N | inactive | – |
| CCCN(CCC)c1c([N+](=O)[O-])cc(C(C)C)cc1[N+](=O)[O-] | inactive | – |
| O=[N+]([O-])c1ccccc1 | inactive | – |
